This is a sample that favours compounds with a hit; in the whole collection about 4.6% have one here.
TRHR enhancer-1 – qHTS for Small Molecule Agonists and Allosteric Enhancers of Human TRH Receptor: Primary Screen for Enhancers. Thyrotropin-releasing hormone receptor (Homo sapiens), P34981. TRHR cells, fluo-8 calcium fluorescence, EC20 TRH enhancement. enhancement, % at 2 µM. 360,000 tested, 0.66% active. AID 493056, 2011; in the data active means enhancement above about 30%; further: 0% is about no effect
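TRHR-expressing cells loaded with fluo-8 calcium dye were read kinetically (ex 480/em 530) during compound addition, then stimulated with an EC20 of TRH (10 nM final). Enhancement of the Gq-mediated intracellular calcium response was scored.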
D1 ag – Allosteric Agonists of the Human D1 Dopamine Receptor: qHTS | 360,000 tested, 1% active | activation, % at 2 µM | AID 504660, 2011 | D(1A) dopamine receptor (Homo sapiens), P21728 | HEK293 T-REx D1 cells, calcium flux, agonist mode; in the data active means activation above about 30%; further: 0% is about no effect
Target sequence (P21728 whole entry, looked up): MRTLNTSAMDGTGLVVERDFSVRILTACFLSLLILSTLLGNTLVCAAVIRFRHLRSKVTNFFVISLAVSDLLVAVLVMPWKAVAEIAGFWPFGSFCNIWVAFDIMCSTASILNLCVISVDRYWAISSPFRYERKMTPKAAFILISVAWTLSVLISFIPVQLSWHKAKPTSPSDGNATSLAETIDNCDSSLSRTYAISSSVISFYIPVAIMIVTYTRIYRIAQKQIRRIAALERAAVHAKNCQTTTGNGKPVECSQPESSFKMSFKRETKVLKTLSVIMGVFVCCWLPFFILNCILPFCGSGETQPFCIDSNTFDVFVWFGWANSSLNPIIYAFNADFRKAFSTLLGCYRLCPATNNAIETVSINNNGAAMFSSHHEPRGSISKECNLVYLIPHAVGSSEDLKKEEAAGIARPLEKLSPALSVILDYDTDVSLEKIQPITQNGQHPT
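Inducible HEK293 T-REx D1 cells, force-coupled to calcium signalling, were plated at 4000 cells/well with tetracycline and held overnight at 30 C. After no-wash calcium dye loading, compound-evoked calcium rise over 180 s flagged agonists.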
TRHR agonist-1 – qHTS for Small Molecule Agonists and Allosteric Enhancers of Human TRH Receptor: Primary Screen for Agonists. TRHR cells, calcium flux fluo-8, FDSS agonist mode. activation, % at 2 µM. Thyrotropin-releasing hormone receptor (Homo sapiens), P34981. 360,000 tested, 0.18% active; in the data active means activation above about 30%; further: 0% is about no effect
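Agonist-mode FDSS calcium read (Ex 480/Em 530, 1 s cycles) in 1536-well TRHR cells with fluo-8 dye, after 10-cycle baseline and 23 nL compound addition; TRH at EC20 (10 nM final) added afterwards for the enhancer phase.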
D1 antagonist – Antagonist of Human D 1 Dopamine Receptor: qHTS | activity change, negative = inhibition, % at 10 µM | 360,000 tested, 3.2% active | AID 504652, 2011 | HEK293 TREx D1 cells, calcium flux, dopamine EC80; stronger effect = lower value | D(1A) dopamine receptor (Homo sapiens), P21728; in the data active means activity change below about -30%; further: on the % scale 0 is the no-effect control and ±100 the full control effect
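HEK293 T-REx cells expressing inducible, force-coupled D1 receptor; no-wash Ca dye, 30–90 min RT. Cmpd → 180 s read at 1 Hz → EC80 DA → 180 s read.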
D1 potentiator – Potentiators of Human D1 Dopamine Receptor: qHTS; D(1A) dopamine receptor (Homo sapiens), P21728; AID 504651, 2011; HEK293 TREx D1 cells, calcium flux, dopamine EC20 potentiation; potentiation, % at 10 µM; 360,000 tested, 0.036% active; in the data active means potentiation above about 30%; further: 0% is about no effect
TRHR enhancer-2 – qHTS for Small Molecule Agonists and Allosteric Enhancers of Human TRH Receptor: Confirmation Screen for Enhancers | shares compounds with TRHR enhancer-1 | TRH receptor cell assay, enhancer confirmation qHTS | activity change, negative = inhibition, % at 46.1 µM | 970 tested, under 10 active;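 further: compound effect scored on response to added TRH at EC20 of 10 nM; 0% is about no effect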
TRHR agonist-2 – qHTS for Small Molecule Agonists and Allosteric Enhancers of Human TRH Receptor: Confirmation Screen for Agonists; shares compounds with TRHR enhancer-1; TRHR-expressing cells, agonist activation read-out; Potency, µM (highest dose often 46.1 µM), for the others: at the highest dose activation, actives largely listed as activators; 970 tested, 8% active; AID 493078, 2011; further: potency means the concentration at half of the fitted maximal effect; 0% is about no effect; nearly all actives have a fitted effect of over 75% in size
Active calls of the source: *; ? = inconclusive; . = not tested or not shown. Unless noted, the call rests on the fitted dose curve; in most records, active means well fitted curve in the direction sought with a large enough effect; inconclusive means small, poorly fitted or top-dose-only effect, or another doubt; inactive means no such curve, though single readings can be large; an effect the other way counts as inactive or inconclusive.

SMILES	TRHR enhancer-1	D1 ag	TRHR agonist-1	D1 antagonist	D1 potentiator	TRHR enhancer-2	TRHR agonist-2
Cn1nc(C(=O)NCc2ccc(F)cc2)cc1C(=O)NCc1ccc(F)cc1	46*	6	0	-15	-8	-7	1%
CCCCCc1cc(=O)oc2c(C(CCN3CCCC3)c3ccc(N(C)C)cc3)c(OC)cc(OC)c12 (configuration not stated)	3	2	0	12	1	.	.
Cc1ccc(Nc2nc(C#N)nc(NC3CCCC3)n2)cc1	2	13	1	5	-6	.	.
O=C(NCCc1ccc(Cl)cc1)c1cc(-c2ccccn2)nc2ccccc12	49*	9	0	4	0	-3	2%
COC(=O)c1sccc1NC(=S)OC	0	3	-1	-6	-4	.	.
CNS(=O)(=O)c1cn(CC(=O)Nc2ccc(C(C)=O)cc2)cc1S(=O)(=O)NC	2	1	0	-5	-1	.	.
Cc1ccc(S(=O)(=O)N2CCC(=O)N(C(COC(=O)Nc3ccccc3)Cc3ccccc3)CC2)cc1 (configuration not stated)	-6	2	0	2	-5	.	.
CCCSc1ncc(Cl)c(C(=O)N(Cc2ccc(N(C)C)cc2)C2CCS(=O)(=O)C2)n1 (configuration not stated)	-3	2	-1	11	0	.	.
Cc1ccc(O)c(NC(=O)c2ccccc2-c2ccccc2C(=O)O)c1	43*	5	0	0	5	-2	7%
CCCNC(=O)c1nc(C)n(-c2cc(Cl)ccc2Cl)n1	64*	2	0	-9	-4	1	1%
O=C(c1ccc(C(F)(F)F)cc1)C1CCCN(C(=O)CN2CCCC2=O)C1 (configuration not stated)	56*	0	0	22	-2	-3	4%
O=C(NCCc1ccc(Cl)cc1)c1cc(-c2ccncc2)nc2ccccc12	-4	1	0	-7	-11	.	.
CCc1cccc(NC(=O)Cn2c(=O)n(CCc3ccc(OC)c(OC)c3)c(=O)c3ccccc32)c1	3	7	-1	2	-2	.	.
O=C(Nc1nnc(SCc2ccc(F)cc2)s1)C1=COCCO1	43*	0	1	-5	-5	-2	2%
CCOc1cc(/C=C2/SC(=S)N(CC3CCCO3)C2=O)ccc1O (configuration not stated)	5	68*	43*	2	7	?	16µM*
O=C(c1ccc2c(c1)N(Cc1cccc(Cl)c1)C(=O)c1ccccc1S2(=O)=O)N1CCCCCC1	7	1	0	5	0	.	.
COc1cccc(NC(=S)N(Cc2ccccn2)Cc2ccccc2Cl)c1	43*	3	0	-24	-4	-5	2%
O=S1(=O)c2ccccc2N(Cc2ccc(Cl)cc2F)c2ccccc21	-6	1	2	6	-3	.	.
O=C(N/N=C/c1c(O)n(-c2ccccc2Cl)c(=O)c2ccccc12)c1cccnc1	40*	28	29	1	0	8	?
COc1ccc(-c2cc(-c3ccc4c(c3)NC(=O)CO4)nc3c2COc2ccc(F)cc2-3)cc1	0	0	2	5	0	.	.
CC1CC(C)(C)CC2(C1)NC(=O)N(CC(=O)Nc1c(F)cccc1F)C2=O (configuration not stated)	14	10	0	-3	.	.	.
Cc1ccc(C(=O)CCNc2cccc(Br)c2)o1	66*	1	-1	-13	-5	-10	2%
Cc1nnc(NC(=O)CSc2ncnc3c2cnn3-c2ccccc2C)s1	6	3	0	-5	-4	.	.
COc1ccc(-c2nc3cc(C)ccn3c2NC(=O)c2c(F)cccc2Cl)cc1	56*	3	2	12	3	?	5%
CCn1c(CN2CCOCC2)nc2cc(NC(=O)c3ccc([N+](=O)[O-])cc3)ccc21	-4	-1	1	-15	0	.	.
SMILES	TRHR enhancer-1	D1 ag	TRHR agonist-1	D1 antagonist	D1 potentiator	TRHR enhancer-2	TRHR agonist-2
COc1ccc(C(=O)NCc2nnc(SCC(=O)Nc3ccc(C)cc3)n2-c2ccccc2)cc1	-10	4	-1	9	-2	.	.
O=C1c2[nH]nc(-c3ccccc3O)c2C(c2ccc(Cl)cc2)N1CCc1ccccc1 (configuration not stated)	2	5	1	8	2	.	.
CCCCSc1nc2c(c(C(F)(F)F)c1C#N)CCC2	0	-1	0	13	-4	.	.
COCCn1c(SCC(=O)N2CC(=O)Nc3ccccc32)nc2ccccc21	7	0	45*	-8	6	-6	-1%
Cc1ccc(-c2nsc(NC(=O)c3oc4cc(C)c(Cl)cc4c3C)n2)cc1	0	1	0	-3	0	.	.
Cc1cccc(-n2ncc3c(N(C)C4CCCCC4)ncnc32)c1	49*	4	-1	-4	-2	-6	0%
COc1ccc(-n2cc(C(=O)N(CCN(C)C)Cc3ccccc3)c3ccccc3c2=O)cc1	74*	5	2	-3	-1	-3	1%
COC(=O)c1ccn(-c2nc(-c3ccc(Cl)cc3)cc(C(F)(F)F)n2)n1	-21	-2	-1	9	0	.	.
O[C@@H]1[C@@H](O)C=C2CCN3Cc4cc5c(cc4[C@H]1C23)OCO5 (some centres not stated)	3	0	-2	-11	-4	.	.
COc1cccc(N2C(=O)C(CC(=O)Nc3ccc(F)cc3)N(CCC3=CCCCC3)C2=O)c1 (configuration not stated)	-11	9	1	-10	-2	.	.
Nc1c(-c2nc(-c3cccs3)no2)nnn1-c1cccc(F)c1	12	3	1	9	1	.	.
Cc1ccccc1OCCCCCNCCO	5	4	1	-6	-3	.	.
Cc1ccc2nc(CSc3nnc4ccccn34)cc(=O)n2c1	51*	8	0	-18	1	-7	-1%
COc1ccc(C2NC(=O)N(C)C3=C2C(=O)N(c2ccc(F)cc2)C3)cc1 (configuration not stated)	-6	2	1	7	1	.	.
Cc1ccc(C)c(NC(=O)C(CC(=O)O)C2CCCO2)c1 (configuration not stated)	-2	1	0	1	-5	.	.
CC(=O)Nc1sc(/C(C#N)=C/c2ccc(Cl)c(Cl)c2)nc1-c1ccc(C)cc1	-1	283*	68*	-49*	-10	-10	7.3µM*
O=C(Nc1cccc2ncccc12)c1ccco1	51*	5	0	4	-7	-6	1%
CC(OC(=O)CN1C(=O)C2CC=CCC2C1=O)C(=O)Nc1ccc(F)cc1Cl (configuration not stated)	43*	8	0	5	-5	3	7%

Source: PubChem BioAssay
